The results in this text go back to PubChem BioAssay AID489028 (Sanford-Burnham Center for Chemical Genomics, 2010).

Out of some 10,000 compounds screened, about 5,600 (56%) were called active. The set was probably picked from earlier hits. A selection follows. Unmarked numbers belong to inactive results. Rule as the data show it: active = inhibition above about 40%; inactive = the rest.

Chain of Protein Mdm4 (Homo sapiens) + E3 ubiquitin-protein ligase Mdm2 (Homo sapiens) (O15151 whole entry, looked up): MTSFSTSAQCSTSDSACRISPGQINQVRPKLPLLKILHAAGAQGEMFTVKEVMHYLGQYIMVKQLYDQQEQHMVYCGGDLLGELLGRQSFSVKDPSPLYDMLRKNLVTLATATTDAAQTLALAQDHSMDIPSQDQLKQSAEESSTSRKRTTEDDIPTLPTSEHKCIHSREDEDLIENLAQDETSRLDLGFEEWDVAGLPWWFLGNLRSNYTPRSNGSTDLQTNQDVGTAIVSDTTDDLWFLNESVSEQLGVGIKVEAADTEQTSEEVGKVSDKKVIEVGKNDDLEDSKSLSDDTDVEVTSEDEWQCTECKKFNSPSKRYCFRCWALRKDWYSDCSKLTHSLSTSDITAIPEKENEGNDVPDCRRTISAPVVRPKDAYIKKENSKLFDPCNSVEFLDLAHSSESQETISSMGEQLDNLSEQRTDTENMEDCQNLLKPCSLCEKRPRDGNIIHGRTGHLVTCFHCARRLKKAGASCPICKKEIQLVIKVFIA
Chain of Protein Mdm4 (Homo sapiens) + E3 ubiquitin-protein ligase Mdm2 (Homo sapiens) (Q00987 whole entry, looked up): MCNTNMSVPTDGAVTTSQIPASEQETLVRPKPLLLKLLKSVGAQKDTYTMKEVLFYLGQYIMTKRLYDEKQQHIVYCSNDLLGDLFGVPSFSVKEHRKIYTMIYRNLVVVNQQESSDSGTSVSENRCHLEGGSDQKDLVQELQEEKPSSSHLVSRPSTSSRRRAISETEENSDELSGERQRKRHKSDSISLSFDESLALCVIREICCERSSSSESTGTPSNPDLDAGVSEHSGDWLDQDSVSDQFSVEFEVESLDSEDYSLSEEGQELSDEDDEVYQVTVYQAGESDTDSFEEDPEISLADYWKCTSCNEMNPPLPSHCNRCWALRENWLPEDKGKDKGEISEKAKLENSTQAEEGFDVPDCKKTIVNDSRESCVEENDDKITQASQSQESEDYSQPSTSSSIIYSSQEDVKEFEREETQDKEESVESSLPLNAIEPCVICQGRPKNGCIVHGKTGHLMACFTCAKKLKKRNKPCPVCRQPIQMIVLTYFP

This test has as its target Protein Mdm4 (Homo sapiens) + E3 ubiquitin-protein ligase Mdm2 (Homo sapiens) (UniProt O15151+Q00987). The experiment in a line: Mdm2-MdmX complex disruptors, retested hits, confirmation, luminescence, single concentration (AID 489028). The settings on record: Mdm2-MdmX binding, luminescent assay; at 8 µM; stronger effect = higher value.
For the molecule `COc1ccc(OC)c(C2C3=C(N=c4s/c(=C\c5cccc(O)c5)c(=O)n42)c2ccccc2CC3)c1` (stereo not drawn), the inhibition was 28.1%.

For `CCOc1ccccc1NC(=O)Cn1nnc(C(=O)NCc2cccs2)c1N`, the inhibition is 52.7% (active). The figure for `CCOc1cc(-c2cc(-c3ccc(NC(C)=O)cc3)nc(N)c2C#N)ccc1O` is 31.6%. With `NC(=O)c1sc2nc3c(c(-c4ccccc4)c2c1N)CCC3` the figure was 68.7% (active); with `COC(=O)C1=CN(C)C=C(C(=O)OC)C1c1ccc(Cl)cc1Cl`, 3.05%; with `COc1ccc(NC(=O)c2cc(-c3cc(OC)c(OC)c(OC)c3)nc3ccccc23)c(OC)c1`, 57% (active). For the molecule `COc1cc(NC(=O)c2cncc(-c3ccc(C#N)cc3)c2)cc(C(=O)Nc2cccc(C(F)(F)F)c2)c1`, the inhibition was 55.5% (active). The figure for `Cc1ccccc1C(CC(=O)c1cccs1)C(C#N)C#N` (stereo not drawn) is 54.7% (active); for `CCOc1ccc2nc(Cl)c(C3CC(c4ccccc4)=NN3C(=O)c3cccs3)cc2c1` (stereo not drawn) it is 5.3%; for `Cc1cccc(N(C)C(=O)c2cc3c(=O)[nH]c4ccc(C)cc4c3s2)c1` it is 73.5% (active). With `Cc1cc(C(=O)NC2CCCc3c2cnn3-c2cccc(C)c2C)c(C)o1` (stereo not drawn) the figure was 61.6% (active); with `CCCc1ccc(OCC(=O)NNC(=S)NC(=O)c2ccco2)cc1`, 23.9%; with `Cc1cc(C(=O)COc2ccccc2[N+](=O)[O-])c(C)n1-c1cccc(S(=O)(=O)N2CCOCC2)c1`, 58.5% (active).

For `O=C(Cn1nnc(-c2ccccc2)n1)N/N=C/c1ccc(-c2ccc(Cl)cc2)o1`, the inhibition was 55.2% (active). With `C=CCC[C@@H](Cc1ccc(F)cc1)C(=O)O[C@H](CNC(=O)[C@H](CC=C)CC(=O)N(CCO)Cc1ccccc1)c1ccccc1` the figure was 12.4%; with `Brc1ccc2ncnc(NCc3cccnc3)c2c1`, 68.7% (active); with `N=c1c2c(-c3ccccc3)c(-c3ccccc3)n(Cc3ccccc3)c2ncn1CCCO`, 62.9% (active).

Take `Cc1ccc(-c2cn3cc(C)ccc3n2)cc1`: the inhibition is 81.3% (active). With `Clc1ccc2c(c1)C1=C(C(c3ccncc3)O2)C(c2ccc(Br)cc2)n2ncnc2N1` (stereo not drawn) the figure was 25.8%; with `CC1=C/C(=N\OS(=O)(=O)c2ccccc2)C=CC1=O`, 45.8% (active); with `CC(C)Cc1nc(Nc2ccc(S(=O)(=O)N3CCCC3)cc2)c2nnn(Cc3ccccc3)c2n1`, 36.1%. `COc1ccc(C(C(=O)NC2CCCCC2)N(C(=O)CCl)c2ccccc2Cl)cc1` (stereo not drawn): the inhibition is 100% (active).

In the case of `Cc1ccc(Nc2cc(=O)n(C3CCCCC3)c(=O)[nH]2)cc1C`, the inhibition was 19.4%. With `Cn1nc(-c2ccccc2)c(CSc2cccc(Cl)c2)c1Cl` the figure was 48.5% (active).

For `O=C(Nc1ccc2ccccc2c1)Nc1ccc2snnc2c1`, the inhibition is 47.5% (active). With `CC(=O)Nc1nc(C)c(-c2csc(Nc3ccc(S(N)(=O)=O)cc3)n2)s1` the figure was 44.5% (active); with `O=C(COc1ccccc1F)Nc1nc(-c2ccccn2)cs1`, 53.6% (active); with `CCCCCCC(=O)N(O)C1CC(=O)N(c2ccccc2)C1=O` (stereo not drawn), 27.3%. In the case of `CCN1C(=O)/C(=C\N2CCN(c3cccc(Cl)c3)CC2)SC1=S`, the inhibition was 45.1% (active). For `O=C1NC(Nc2nc3ccccc3s2)(C(F)(F)F)C(=O)N1C1CCCCC1` (stereo not drawn), the inhibition is 62.5% (active). The figure for `CCN1CCN(c2nc(Nc3cc(OC)ccc3OC)nc(Nc3cc(OC)ccc3OC)n2)CC1` is 12.1%. With `CCOC(=O)CC1C(=O)NCCN1c1nc2c(C)cccn2c(=O)c1/C=C1\SC(=S)N(C(C)CC)C1=O` (stereo not drawn) the figure was 61.7% (active); with `CC(NC(=O)c1ccc(N2CCNCC2)c([N+](=O)[O-])c1)C12CC3CC(CC(C3)C1)C2` (stereo not drawn), 73% (active). For `O=C(NC(=S)Nc1ccc2oc(=O)ccc2c1)c1ccc(-c2cccc(Cl)c2Cl)o1`, the inhibition was 34.5%.

As to `C=CCC[C@@H](Cc1ccc(F)cc1)C(=O)OC[C@H](Cc1c[nH]c2ccccc12)NC(=O)[C@@H](CC=C)CC(=O)N(CCO)Cc1ccccc1`, the inhibition was 21.8%. The figure for `COc1cccc2sc(NNC(=O)c3nc4ccccc4s3)nc12` is 45.7% (active). The figure for `CC[C@]1(C(=O)OC)[C@H]2C(=O)N(Cc3ccccc3)C(=O)[C@H]2[C@H]2CN=C(SCc3ccc(Cl)cc3)N21` is 99.7% (active); for `COC(=O)c1ccc(NC(=O)c2cc(Cl)ccc2OC)cc1` it is 3.8%; for `C=CCn1c(SCc2c(C)noc2C)nc2sc3c(c2c1=O)CCC(C)C3` (stereo not drawn) it is 57.9% (active). `COc1ccc(CNC(=O)C(c2ccc(O)cc2)N(Cc2ccco2)C(=O)c2snc(C(N)=O)c2N)cc1` (stereo not drawn): the inhibition is 45% (active). As to `Cc1nn(-c2ccccc2)c2sc(C(=O)N(Cc3ccco3)C(C)C(=O)NC(C)(C)C)cc12` (stereo not drawn), the inhibition is 12.8%. With `CC12CCC(C(=O)N(NC(=O)c3ccccc3O)C1=O)C2(C)C` (stereo not drawn) the figure was 11.2%; with `Cc1cc(Nc2cc(N3CCN(C)CC3)nc(Sc3ccc(NC(=O)C4CC4)cc3)n2)n[nH]1`, 82% (active). Consider `Oc1cccc(/C=N/Nc2ccc(Cl)nn2)c1O`, for which the inhibition is 61.2% (active). The figure for `CCc1nc2sc3c(Cl)ncnc3c2c2c1CCCC2` is 14.9%. The figure for `COc1cc(SC)ccc1C(=O)Nc1nc(C)cs1` is 57.5% (active). The figure for `CCc1ccc(CNC(=O)C2CCN(c3nnc(C)c4c(C)n(-c5ccc(C)cc5)nc34)CC2)cc1` is 56.7% (active); for `O=C(Nc1nnc(-c2ccccc2)o1)c1cc(-c2cccs2)nc2ccccc12` it is 29.7%; for `Cc1cccc(-n2ncc(Cl)c(Cl)c2=O)c1` it is 87.5% (active).

Consider `COc1ccc(C2=Nn3c(nnc3-c3ccccc3OC)SC2)cc1OC1CCCC1`, for which the inhibition is 73.4% (active).

With `Cc1[nH]c(=O)c(C(=O)/C=C/c2ccccc2)c2c1CCCC2`, the inhibition is 99.5% (active).

Turning to `COc1ccc(C2C(C#N)=C(N)Oc3cc(N)ccc32)cc1OC` (stereo not drawn), the inhibition is 9.6%.

For `COC(=O)CCNc1ccc2c(c1)OCCO2`, the inhibition is 50.1% (active). With `CCOC(=O)c1ccc(NC(=O)c2nc[nH]c2C(=O)N[C@@H](CCCCNC(=O)OC(C)(C)C)C(=O)OC(C)(C)C)cc1` the figure was 19.6%. In the case of `Cc1ccc(-n2[nH]c(C)c(/C=N/NC(=O)c3cccc([N+](=O)[O-])c3)c2=O)cc1C`, the inhibition is 82.2% (active). As for `Cc1ccc(CS(=O)(=O)c2ncc(Cl)c(C(=O)Nc3nnc(C)s3)n2)cc1`, the inhibition was 96.5% (active).

Regarding `CCOC(=O)Nc1ccc2c(c1)N(C(=O)CCCl)c1ccccc1[S@]2=O`, the inhibition was 41.2% (active).

With `CCOc1cc(N2CCOCC2)c(OCC)cc1NC(=O)COc1cccc2cccnc12`, the inhibition is 80.8% (active). The figure for `Oc1c(CN2CCCC2)cc(COCc2ccccc2)c2cccnc12` is 66% (active); for `Cc1nnnn1/C(=C\c1ccccc1)C(=O)OCC(=O)N1CC2(C)CC1CC(C)(C)C2` (stereo not drawn) it is 47.9% (active).

As to `CCCn1nc(C(=O)Nc2ccc3nc(C)sc3c2)c2ccccc2c1=O`, the inhibition is 24.9%. As to `COc1ccc(Br)cc1C(=O)NC(=S)Nc1cc(-c2nc3ccccc3[nH]2)ccc1C`, the inhibition was 16.8%. With `CC1(C)CCSC(/C=C/c2ccccc2)=N1` the figure was 68% (active). Turning to `O=[N+]([O-])/C=C/c1ccc2c(ccn2Cc2ccccc2)c1`, the inhibition is 52.9% (active). With `CN1CCN(c2ccccc2NC(=O)COc2ccc(C3CCCCC3)cc2)CC1` the figure was 20%; with `Cc1cccc([C@@H]2[C@@H]3C(=O)N(Cc4ccccc4)C(=O)[C@@H]3[C@]3(C)C(=O)N(c4ccc(Br)cc4)C(=O)N23)c1`, 24.9%; with `COc1ccc(C(CCN(Cc2ccc(OC)c(OC)c2)C(=O)CCl)c2ccccc2)cc1` (stereo not drawn), 73.3% (active). Regarding `CCOc1ccc(-n2c(O)c(/C=N/Nc3nc(C)cc(C)n3)c3ccccc3c2=O)cc1`, the inhibition was 35.1%. The figure for `COc1ccc(CS(=O)/C(Cl)=C(/Cl)C(=O)Nc2ccc(OC)nc2)cc1` (stereo not drawn) is 100% (active). The figure for `Cc1cccc(NC(=O)Nc2cccc(Oc3c(F)c(F)c(F)c(F)c3F)c2)c1` is 73% (active); for `CCCCNC(=O)C(C)N(CCN(C)C)C(=O)CCCN1C(=O)NC(c2ccc(Cl)cc2)C(C(=O)OCc2ccccc2)=C1C` (stereo not drawn) it is 15.1%. The figure for `Cc1c(/C=N\NC(=O)c2cc3ccccc3o2)c2ccccc2n1C` is 54.4% (active); for `O=C(Nc1ccc(C(=O)N2CCOCC2)cc1)Nc1cccc(C(F)(F)F)c1` it is 70.3% (active); for `O=C(CSc1nc2ccccc2c(=O)[nH]1)Nc1nc(-c2ccc(Br)cc2)cs1` it is 47.8% (active). On to `CN(NC(=O)c1ccccc1)c1nc2ccccc2nc1C(F)(F)F`, for which the inhibition is 51.9% (active).

As for `Cc1ccc(C(=O)Nc2sc(Cc3ccc4c(c3)OCO4)c(C)c2C(N)=O)cc1`, the inhibition was 40%. With `CNC[C@H](CC1CCCCC1)NC[C@H](NCCC1CCCC1)[C@H](C)O` the figure was 77% (active); with `O=C(N/N=C\c1cc2c(cc1Cl)OCO2)c1ccc(Br)s1`, 57.1% (active). The figure for `COc1cc(N=Cc2c(O)[nH]c3ccccc23)cc(OC)c1OC` is 73.8% (active); for `CC(=O)Nc1ccc(NC(=O)C(C)OC(=O)c2ccccc2C(=O)c2ccc(Cl)c([N+](=O)[O-])c2)cc1` (stereo not drawn) it is 84.5% (active).

With `CC(C)c1cc(C(=O)N/N=C/C(Br)=C/c2ccccc2)n[nH]1`, the inhibition was 35.2%.

In the case of `C/C(=N\NC(=O)c1ccccc1F)c1ccccn1`, the inhibition is 41.9% (active). The figure for `Cc1c(C(=O)N/N=C/c2ccccc2)[nH]c2c([N+](=O)[O-])cccc12` is 62.2% (active); for `CC(NC(=O)Nc1ccccc1)C(c1cccs1)N1CCN(c2ccccc2)CC1` (stereo not drawn) it is 70.3% (active).

`COc1ccc(-c2nn(C)c(=O)c3ccccc23)cc1NC(=O)COc1ccccc1`: the inhibition was 41.5% (active). With `C=C(C)C(=O)O[C@H]1C/C(C)=C\C(=O)/C=C(\C)[C@H](O)[C@@H]2OC(=O)C(=C)[C@@H]21` the figure was 56.6% (active); with `CS(=O)(=O)c1ccc2nc(NC(=O)c3ccc(N4CCCC4=O)cc3)sc2c1`, 7.9%.

On to `Cn1c(C(=O)NCCCN2CCN(c3cccc(Cl)c3)CC2)cc2c(=O)n(C)c3ccccc3c21`, for which the inhibition is 37.8%.

The term inhibition denotes the drop in the measured response relative to a control, in per cent.
